Screens: PubChem BioAssay, The Scripps Research Institute Molecular Screening Center
Shown are actives, neighbours in structure and some others; about 4.8% of the full set was active somewhere.
hcDAF-12 act: activates DAF-12 receptor from parasite H. contortus | HEK293 hcDAF-12 lit1-tk-luc reporter, luminescence; 0% DMSO, 100% Δ7-dafachronic acid | activation, % at 6.8 µM | 1.4% of 370,000 active | AID 652067;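 active = activation above the mean of all tested compounds plus 3 SD, cut at about 5.5% in these data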;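 also: 100% = response to 3 µM Δ7-dafachronic acid high control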
ssDAF12 agonist: S. stercoralis DAF-12 activation, primary screen | HEK293 ssDAF-12/GRIP1 lit1-tk-luc reporter, luminescence; % of 3 µM dafachronic acid response | activation, % at 6.8 µM | 1% of 370,000 active | AID 652126;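 active = activation above the mean over all tested compounds plus 3 SD, cut at about 0.9% in these data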;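 also: 0% = DMSO-only wells and 100% = 3 µM delta7-dafachronic acid wells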
hgDAF-12 ag: activates the H. glycines DAF-12 receptor ligand-binding domain. HEK293 GAL4-hgDAF12 UAS-luciferase reporter, agonist luminescence; normalized to butyrate control. activation, % at 6.8 µM. 1.8% of 370,000 active. AID 687014;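 active = activation above a cutoff set at the mean of all screened compounds plus 3 SD, cut at about 10% in these data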;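 also: 0% = DMSO wells and 100% = sodium butyrate wells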
SMARCA2 activ: activators of SMARCA2 function. MG213 cells, MMTV-luciferase reporter, dexamethasone, overnight. activation, % at 9.1 µM. 1% of 370,000 active. AID 652017; in the data active = activation above about 7.8%;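 also: 0% = vehicle wells and 100% = reference activator wells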
DAX1 inh-1: inhibitors of human orphan nuclear receptor DAX1 (NR0B1) | AID 504766 | inhibition, % at 6.75 µM | 0.99% of 340,000 active | HEK293 Gal4-DAX1 luciferase reporter, luminescence | P51843;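 active = inhibition above the mean over all tested compounds plus 3 SD, cut at about 4.2% in these data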;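 also: 0% = DAX1-transfected cells with DMSO and 100% = empty-vector control cells with DMSO; inhibition shows as a rise in luminescence from relieved DAX1 repression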
Target sequence (P51843 207-470 limits assumed): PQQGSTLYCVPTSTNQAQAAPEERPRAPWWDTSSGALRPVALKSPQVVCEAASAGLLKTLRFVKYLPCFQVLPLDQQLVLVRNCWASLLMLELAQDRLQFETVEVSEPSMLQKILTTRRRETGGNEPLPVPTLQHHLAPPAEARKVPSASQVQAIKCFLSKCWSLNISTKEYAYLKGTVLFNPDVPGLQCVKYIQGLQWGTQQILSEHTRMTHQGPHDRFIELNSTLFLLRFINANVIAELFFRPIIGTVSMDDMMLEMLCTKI
DAX1 inh-2: inhibitors of DAX1 repression of SF-1 activated StAR promoter | HEK293T StAR-luciferase reporter, SF-1/DAX-1 repression relief | inhibition, % at 6.8 µM | 1.1% of 370,000 active | AID 652010;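 active = inhibition above the mean over all tested compounds plus 3 SD, cut at about 3.6% in these data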;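 also: 0% = DAX-1 cells with DMSO and 100% = cells lacking DAX-1 with DMSO; higher inhibition means more luminescence from relief of DAX-1 repression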
SMARCA2 act conf: SMARCA2 activation, confirmation screen; shares compounds with SMARCA2 activ; MG213 cells, MMTV-luciferase with dexamethasone, luminescence, overnight; MG213 cells expressing E1A, Rb sequestered; DMSO wells 0%, reference activator 100%; activation, % at 9.1 µM; 30% of 3,500 active; AID 652260;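 active = activation above its plate's cutoff, the mean activation of tested wells plus 3 SD, cut at about 7.9% in these data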
VP16 Luc act: counter-screen for SMARCA2 activators: GAL4-VP16 luciferase reporter activation; shares compounds with SMARCA2 activ; HEK293 GAL4-VP16 pG5luc reporter, luciferase luminescence; scaled: DMSO wells 0%, SAHA wells 100%; activation, % at 9.1 µM; 41% of 3,500 active;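 active = activation above the solvent-only control well mean plus 3 SD, averaged across control plates, cut at about 5.2% in these data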
Numbers without * were called inactive; x = not tested or not shown.

SMILES	hcDAF-12 act	ssDAF12 agonist	hgDAF-12 ag	SMARCA2 activ	DAX1 inh-1	DAX1 inh-2	SMARCA2 act conf	VP16 Luc act
O=C(CCCc1ccccc1)Nc1cccc(C(=O)O)c1	4	0	12*	8.2*	-2	4.5*	9.1*	14*
COC(=O)C[C@@H]1CC[C@H](NC(=O)Cc2ccccn2)[C@@H](CO)O1	0	-1	1	-5	x	1	x	x
COC(=O)[C@]12C[C@H](CC(=O)NCc3cccs3)C(=O)N(Cc3ccc4c(c3)OCO4)C1=C[C@H](C(C)C)O[C@@H]2C1CC1	-1	-1	1	-3	x	-2	x	x
CCOC(=O)c1c(CN2CCN(C)CC2)n(-c2ccccc2)c2cc(Br)c(O)cc12	-2	-2	-1	-3	2	0	x	x
Oc1ccc(Nc2nc(N3CCCC3)c3ccccc3n2)cc1	-2	-1	0	10*	-3	-1	27*	-1
Nc1nc(CSc2n[nH]c(-c3ccccc3)n2)nc(Nc2ccccc2)n1	-3	-2	-4	-2	0	-1	x	x
CCOC(=O)c1ccc(NC(=O)CSc2nc(SC)ns2)cc1	5	0	7	-1	1	3	x	x
COc1ccc(OCC(=O)OC(C)CN2CCOCC2)cc1 (centres undefined)	-1	0	0	8.8*	0	-1	0	0
O=C1CN(c2ccc(F)cc2)C(=S)N1c1ccccc1	2	0	5	-2	-1	0	x	x
O=C(CC1(O)C(=O)Nc2cc(Cl)cc(Cl)c21)c1ccncc1 (centres undefined)	0	-1	0	11*	0	-1	0	0
O=C1C=CC(O)C2(CO)OC12 (centres undefined)	3	-1	-2	12*	0	-1	-1	4
O=C1CC(Sc2nnc(-c3ccccc3O)o2)C(=O)N1c1ccccc1 (centres undefined)	-2	-2	-3	1	2	0	x	x
O=Cc1ccc(-c2ccc(Cl)cc2Cl)[nH]1	0	-1	3	4	2	0	x	x
CC(C)COC(=O)c1ccc2c(c1O)C(=O)c1ccccc1C2=O	2	-1	5	8.7*	1	1	4	4
Cc1ccc2c(c1)c1c(c(=O)n(-c3ccccc3C)c(=O)n1CC(=O)NCC1CCCO1)n2C (centres undefined)	0	-1	0	-3	0	-1	x	x
Cc1ccc(NC(=O)NCCCCc2ccccc2)cc1	0	-2	3	3	0	1	x	x
O=C(Nc1nnc(-c2ccccc2)s1)c1ccccc1O	1	-1	4	4	3	1	x	x
Cc1cccc(-n2[nH]c3c4c(ccc3c2=O)C(=O)c2ccccc2C4=O)c1	-2	0	-2	8.3*	0	0	-4	1
CCc1ccc(NC(=O)C(=O)NCC2CCCO2)cc1 (centres undefined)	3	-1	8	11*	4.6*	4.3*	4	16*
CCOc1ccc(S(=O)(=O)Nc2cccc(C(=O)NCC(c3ccco3)N3CCCC3)c2)cc1 (centres undefined)	1	0	2	-3	2	-2	x	x
C=CCNc1nc(-c2cccs2)c(CC(=O)O)s1	2	-1	2	2	-1	1	x	x
CCOC(=O)c1cnn(-c2cccc(Cl)c2)c1N	1	-1	8	9.4*	2	1	6	2
Cc1ccc2cc(CCNC(=O)c3cccs3)c(=O)[nH]c2c1	1	-1	10	8.1*	2	2	6	8.3*
CCOC(=O)NC(=O)/C(C#N)=C\Nc1ccc(Cl)cc1Cl	2	0	5	9.0*	0	1	1	7.9*
C=C1c2ccccc2NC(=O)N1c1ccc(OC)cc1	0	-1	10	9.1*	1	3	13*	3
SMILES	hcDAF-12 act	ssDAF12 agonist	hgDAF-12 ag	SMARCA2 activ	DAX1 inh-1	DAX1 inh-2	SMARCA2 act conf	VP16 Luc act
O=C(O)c1ccc(COc2ccc3ccccc3c2)o1	3	-1	10*	8.6*	-1	2	2	8.7*
O=C(N/N=C/c1cn(-c2ccccc2)nc1-c1cccnc1)c1cccnc1	-2	-2	-1	1	0	-2	x	x
Cc1[nH]c2ccccc2c1/C=N/NC(=O)c1ccc(N)cc1	5	0	2	9.3*	1	0	3	0
CCc1ccc(C(=O)Cn2ncc(Cl)c(Cl)c2=O)cc1	0	0	-2	17*	1	-1	-16	4
Cc1ccc(-n2c(=O)cc(N3CCC(C)CC3)[nH]c2=O)cc1	-1	-2	0	8.2*	1	0	-2	-1
CCOC(=O)N1CCN(C(=O)C(CC(C)C)NS(=O)(=O)c2ccc(C)cc2)CC1 (centres undefined)	0	-1	0	0	0	0	x	x
CCOC(=O)CC(=O)CSc1nc(-c2cccnc2)ccc1C#N	0	-1	-2	3	-1	0	x	x
COCCNC(=O)Cn1nc(-c2ccccc2C)ccc1=O	0	-1	-3	2	1	0	x	x
COc1ccc(C(=O)NNC(=O)c2ccc3ccccc3n2)cc1	-1	-1	0	15*	0	0	-14	4
CCS(=O)(=O)c1c([N+](=O)[O-])ncn1C	0	-1	3	15*	0	0	12*	2
Nc1ccc2nc(-c3ccccc3)c(-c3ccccc3)nc2c1	-1	-1	-5	-1	2	0	x	x
COc1ccc(N2CC(=O)N(c3ccccc3)C2=S)cc1	4	0	12*	11*	0	2	8.7*	1
Cc1ccc(NC(=S)N2CCC(O)CC2)c(C)c1	-2	-1	1	-3	0	-1	x	x
Cc1cn([C@H]2C[C@H](O)[C@@H](CNC(=O)[C@H](N)Cc3cscn3)O2)c(=O)[nH]c1=O	-1	0	1	-2	2	0	x	x
O=C(Nc1nnc(-c2cccs2)o1)c1cccc(F)c1	1	-1	2	-2	1	-1	x	x
CCOc1cc2c(C)cc(=O)oc2cc1Cl	1	-1	3	9.9*	1	-1	-1	-2
